Assay [1] in a line: resazurin metabolic signal in HepG2 cells – cell-based, resazurin fluorescence, 24 h, PK04 Diversity Set, profiling panel (AID 1172). The settings on record: HepG2 viability, higher = more signal. A general note: The colour change of resazurin is a common sign of viable cells or microbes.
The nature of assay [2]: budding yeast growth changes without added modifier – OD600, strain BY4716, 24 h, basal condition, primary screen (AID 1173). The note with it: S. cerevisiae BY4716 growth, OD600, 24 h; higher = more signal, called active from +8 up or from −8 down unless noted.
Assay [3] in a line: viability profiling in MM1S myeloma cells – cell-based, resazurin fluorescence, basal, 24 h, PK04 Diversity Set, profiling panel (AID 1174). The note with it: higher = more signal, called active from +8 up or from −8 down unless noted.
Assay [4] concerns the target Dihydroorotate dehydrogenase (quinone), mitochondrial (Plasmodium falciparum (isolate 3D7)) (UniProt Q08210). The experiment in a line: inhibition of P. falciparum DHODH – biochemical, C-terminal His tag, absorbance 600 nm, primary screen (AID 1175).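 Further: recombinant parasite enzyme with a five histidine tag at its C terminus.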 The note with it: PfDHODH enzyme, DCIP absorbance 600 nm; higher = more signal, called active from +8 up or from −8 down unless noted.

Assay [5] is described as follows: inhibition of PAO1 biofilm formation – strain PAO1, LB-PBS medium, absorbance 600 nm, primary screen (AID 1176). The settings on record: P. aeruginosa PAO1 growth/biofilm, A600, 12 h; higher = more signal.
Assay [6] in a line: growth modulation of vineyard yeast isolate – strain RM11-1a, OD600, basal, 24 h, primary screen (AID 1177).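 Further: cultures grown under basal conditions with no added stressor.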 The settings on record: S. cerevisiae RM11-1a growth, OD600, 24 h; higher = more signal, called active from +8 up or from −8 down unless noted.
A short description of assay [7]: growth of efflux-deficient E. coli DRC39 – strain DRC39, OD650, 24 h, E. coli filamentation inducers, primary screen (AID 1178).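 Further: growth measured as culture turbidity by optical density at 650 nm.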 The note with it: E. coli DRC39 acrAB; higher = more signal, called active from +8 up or from −8 down unless noted.
A short description of assay [8]: growth of efflux-deficient E. coli DRC39 – strain DRC39, OD650, 48 h, E. coli filamentation inducers, primary screen (AID 1179).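 Further: screen aims at cell division blockers that make cells filament.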 The note with it: E. coli DRC39 delta-acrAB growth, higher = more signal, called active from +8 up or from −8 down unless noted.
Assay [9] can be described thus: viability profiling in RPMI8226 myeloma cells – cell-based, resazurin fluorescence, basal, 24 h, PK04 Diversity Set, profiling panel (AID 1180).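 Further: RPMI8826 multiple myeloma cell line at 5000 cells per well.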 The settings on record: higher = more signal; RPMI8226 viability, resazurin fluorescence, 24 h unless noted.
The target of assay [10] is E3 ubiquitin-protein ligase XIAP (Homo sapiens) (UniProt P98170). The experiment in a line: small molecules binding XIAP protein – biophysical, small-molecule microarray, fluorescence 635 nm, primary screen (AID 1181).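 Further: score merges 667 nm emission and signal to noise over triplicate slides.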 The note with it: higher = more signal.
For assay [11], the system named is XIP peptide (Xip251-270) binding. The experiment in a line: XIP fragment 251-270 binding compounds – biochemical, small-molecule microarray, fluorescence 635/667 nm, 0.1 µg/mL protein, primary screen (AID 1182). The settings on record: fluorescent protein binding, 635 nm; higher = more signal, called active from +8 up or from −8 down unless noted.
The subject of another assay is XIP peptide (Xip251-270). In words: compounds binding XIP fragment 251-270 – biochemical, small-molecule microarray, fluorescence 635/667 nm, 0.5 µg/mL protein, primary screen (AID 1183). The settings on record: fluorescence 635 nm, higher = more signal.
The nature of assay [12]: blood-stage malaria parasite viability loss – strain 3D7, DAPI fluorescence, 100 nL, primary screen (AID 1184).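 Further: parasites grown inside human red blood cells in medium with human serum.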 The note with it: P. falciparum 3D7 growth, 3 d, higher = more signal.
In assay [13] the target is Homeobox protein Hox-A13 (Mus musculus) (UniProt Q62424). The experiment in a line: disruptors of Hoxa13 oligonucleotide interaction – biochemical, fluorescence polarization, labeled oligonucleotide, primary screen (AID 1185). The note with it: Hoxa13:DNA binding, 15 min; higher = more signal, called active from +8 up or from −8 down unless noted. For orientation: Polarisation of emitted light reports the rotation of a fluorescent probe.

A short description of assay [14]: blockers of DNA damage checkpoint Chk1 activation – imaging, HeLa, hydroxyurea, phospho-Chk1 antibody, percent positive cells, primary screen (AID 1186). The note with it: hydroxyurea-induced phospho-Chk1 immunofluorescence imaging, higher = more signal.
The nature of assay [15]: blockers of DNA damage checkpoint Chk1 activation – imaging, HeLa, hydroxyurea, phospho-Chk1 nuclear intensity, primary screen (AID 1187). The note with it: hydroxyurea-induced phospho-Chk1 immunofluorescence imaging, higher = more signal.

Calls of active or inactive are those of the source. Unless noted, how the calls were made is not given here.

Sequence of E3 ubiquitin-protein ligase XIAP (Homo sapiens) (P98170 whole entry, looked up, the tested form may be a part): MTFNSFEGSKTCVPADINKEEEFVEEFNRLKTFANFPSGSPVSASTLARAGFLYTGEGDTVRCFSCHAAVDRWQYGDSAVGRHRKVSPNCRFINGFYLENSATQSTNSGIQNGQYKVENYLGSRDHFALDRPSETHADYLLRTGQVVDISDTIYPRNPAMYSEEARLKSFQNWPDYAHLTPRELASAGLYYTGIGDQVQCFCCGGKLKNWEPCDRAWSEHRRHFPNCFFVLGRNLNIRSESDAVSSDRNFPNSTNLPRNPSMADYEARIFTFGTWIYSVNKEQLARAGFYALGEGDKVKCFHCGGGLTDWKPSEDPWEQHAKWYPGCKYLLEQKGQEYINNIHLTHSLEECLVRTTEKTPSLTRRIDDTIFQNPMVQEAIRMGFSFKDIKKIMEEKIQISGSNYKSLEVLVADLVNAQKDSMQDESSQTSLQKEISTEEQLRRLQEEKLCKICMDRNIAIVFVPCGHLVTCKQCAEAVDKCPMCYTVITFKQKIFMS
Sequence of Dihydroorotate dehydrogenase (quinone), mitochondrial (Plasmodium falciparum (isolate 3D7)) (Q08210 whole entry, looked up): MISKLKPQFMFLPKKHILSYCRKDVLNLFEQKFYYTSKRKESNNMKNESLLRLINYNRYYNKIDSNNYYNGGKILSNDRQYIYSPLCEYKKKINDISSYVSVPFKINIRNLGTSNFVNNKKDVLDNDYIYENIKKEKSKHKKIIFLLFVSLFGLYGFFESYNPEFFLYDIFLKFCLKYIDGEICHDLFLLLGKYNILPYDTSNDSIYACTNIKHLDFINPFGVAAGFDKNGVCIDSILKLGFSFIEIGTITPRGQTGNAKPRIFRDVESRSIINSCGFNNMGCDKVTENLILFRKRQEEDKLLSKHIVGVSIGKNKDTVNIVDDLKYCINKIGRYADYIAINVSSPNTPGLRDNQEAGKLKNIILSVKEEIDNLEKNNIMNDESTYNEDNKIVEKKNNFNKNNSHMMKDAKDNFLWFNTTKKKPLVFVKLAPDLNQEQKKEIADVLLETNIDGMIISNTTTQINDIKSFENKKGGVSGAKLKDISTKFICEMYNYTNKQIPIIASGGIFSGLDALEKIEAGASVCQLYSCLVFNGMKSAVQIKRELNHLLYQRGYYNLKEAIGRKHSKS
Sequence of Homeobox protein Hox-A13 (Mus musculus) (Q62424 whole entry, looked up): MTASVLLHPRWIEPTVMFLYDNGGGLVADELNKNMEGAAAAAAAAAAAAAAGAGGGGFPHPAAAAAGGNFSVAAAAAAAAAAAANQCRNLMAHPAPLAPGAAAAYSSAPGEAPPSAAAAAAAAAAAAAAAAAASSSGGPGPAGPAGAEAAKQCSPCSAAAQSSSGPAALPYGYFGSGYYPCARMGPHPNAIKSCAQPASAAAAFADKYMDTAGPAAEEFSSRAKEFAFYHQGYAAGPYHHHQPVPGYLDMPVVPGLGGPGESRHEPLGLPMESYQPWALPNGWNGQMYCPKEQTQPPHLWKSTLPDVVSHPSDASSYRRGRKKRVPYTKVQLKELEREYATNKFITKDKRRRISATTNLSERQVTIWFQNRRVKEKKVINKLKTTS

`COC(=O)C1(C)C=C2C(=C(C)C(=O)C2C)CN1` (centres undefined): the z-score was -1.13 in assay [1]; 2.09 (inactive) in [2]; -2.31 (inactive) in assay [3]; 1.53 (inactive) in assay [5]; 1.17 (inactive) in assay [6]; -0.608 (inactive) in assay [7]. The z-score in [8] is -1.64 (inactive); in assay [9] it was -1.24; in assay [12], -1.06; in assay [13], -3.26 (inactive); in [14], 0.414 (inactive); in [15], 0.354 (inactive). The composite z-score in [4] is -0.809 (inactive); in assay [10], 0.226; in assay [11], -0.309 (inactive); in the assay with XIP peptide (Xip251-270), -0.628.

For the molecule `CN1CCC(c2ccc(CO)cc2)=CC1c1cccs1` (centres undefined), the z-score in assay [1] was -0.792; in assay [2], -1.01 (inactive); in assay [3], -0.694 (inactive); in assay [5], -0.329 (inactive); in assay [6], 1.13 (inactive); in [7], -0.543 (inactive). Besides, the z-score is -0.447 (inactive) in [8]; -0.118 in [9]; -1.99 in assay [12]; -4.11 (inactive) in assay [13]; 0.126 (inactive) in assay [14]; -0.0255 (inactive) in assay [15]. Further, the composite z-score in assay [4] is 0.083 (inactive); in assay [10] it was 0.152; in assay [11], 0.219 (inactive); in the assay on XIP peptide (Xip251-270), 0.171.

Turning to `c1ccc(-c2cc3c(nc2-c2ccccc2)CCNC3)cc1`, the z-score in assay [1] is 0.469; in [2], -0.0743 (inactive); in [3], 0.526 (inactive); in [5], -0.0933 (inactive); in [6], 1.36 (inactive); in [7] it was 0.306 (inactive). Further, the z-score is -0.29 (inactive) in [8], 0.938 in assay [9], -0.295 in assay [12] and -0.372 (inactive) in [13]. Besides, the composite z-score is 1.07 (inactive) in [4], -0.0344 in assay [10], 0.236 (inactive) in assay [11] and 0.0762 in the assay with XIP peptide (Xip251-270).

As to `O=P(c1ccccc1)(c1ccccc1)N1CC2(CC2)CC(O)(c2ccccc2)C1` (centres undefined), the z-score in assay [1] was -0.561; in [2], 0.12 (inactive); in [3] it was -1.03 (inactive); in assay [5], 0.315 (inactive); in assay [6], 0.445 (inactive); in assay [7], -0.32 (inactive). Moreover, the z-score in assay [8] was 0.158 (inactive); in assay [9], -1.22; in assay [12], 0.45; in [13], -2.7 (inactive); in assay [14] it was 0.37 (inactive); in assay [15] it was 0.613 (inactive). For the same molecule, the composite z-score was -0.001 (inactive) in assay [4], 0.143 in [10], 0.115 (inactive) in [11] and 0.725 with XIP peptide (Xip251-270).

On to `CCOC(=O)[C@H]1CC=C2C(=O)Oc3ccccc3[C@@H]21`, for which the z-score in assay [1] is 0.867; in assay [2], -10.4 (active); in assay [3] it was -0.848 (inactive); in assay [5] it was 0.381 (inactive); in assay [6] it was -1.43 (inactive); in assay [7] it was -0.475 (inactive). Also, the z-score in [8] was -1.11 (inactive); in assay [9], -0.575; in assay [12] it was -0.654; in assay [13] it was -2.72 (inactive); in assay [14], 0.466 (inactive); in assay [15] it was 0.0685 (inactive). Further, the composite z-score in [4] is 0.188 (inactive); in assay [10] it was -0.0727; in assay [11] it was 0.23 (inactive); in the assay on XIP peptide (Xip251-270), 0.637.

For `COC(=O)NCC=Cc1nc(CCC=CC(=O)O[C@H]2CC3CC(=O)O[C@@H](C=CCC(C)C)C[C@@H]4CC[C@H](C)[C@@H](C[C@@H](OC)C[C@H](C2)O3)O4)co1`, the z-score in assay [1] is -1.05; in assay [2], -1.03 (inactive); in assay [3], -2.04 (inactive); in assay [5], 0.168 (inactive); in assay [6], -0.659 (inactive); in assay [7], 0.523 (inactive). Moreover, the z-score was 0.666 (inactive) in assay [8], -1.95 in [9], -1.65 in [12] and -2.54 (inactive) in assay [13]. Moreover, the composite z-score is -0.646 (inactive) in assay [4], -0.102 in [10], 0.0433 (inactive) in assay [11] and -1 with XIP peptide (Xip251-270).

For the molecule `COC(=O)[C@@]1(Cc2ccc(F)cc2)[C@H]2c3cc(C(=O)N(C)C)[nH]c3C[C@H]2CN1C(=O)c1ccccc1`, the z-score in [1] was -1.3; in assay [2], 1.11 [setting not given] (inactive); in [3], -0.811 [setting not given] (inactive); in assay [5] it was 0.191 (inactive); in assay [6], 1.09 [setting not given] (inactive); in assay [7], -0.119 [setting not given] (inactive). The z-score in [8] was 0.169 [E. coli growth] (inactive); in assay [9] it was -0.487 [setting not given]; in [12], 0.412; in [13], -4.26 [setting not given] (inactive); in assay [14] it was 1.11 (inactive); in assay [15], 0.831 (inactive). Further, the composite z-score in assay [4] is 0.25 [setting not given] (inactive); in [10] it was 0.0546; in assay [11], 0.614 [setting not given] (inactive); with XIP peptide (Xip251-270), 0.17.

Take `COc1cc2c(cc1O)C(C)N(C)CC2` (centres undefined): the z-score is -0.454 in assay [1]; -0.709 (inactive) in assay [2]; 0.412 (inactive) in assay [3]; -0.227 (inactive) in assay [5]; -0.448 (inactive) in assay [6]; 0.516 (inactive) in assay [7]. Further, the z-score in assay [8] was -0.385 (inactive); in assay [9], 0.566; in [12], -0.563; in assay [13], -0.569 (inactive); in assay [14] it was -0.0732 (inactive); in assay [15], 0.363 (inactive). The composite z-score in assay [4] was -3.68 (inactive); in assay [10] it was -0.184; in assay [11] it was -0.191 (inactive); in the assay with XIP peptide (Xip251-270), 0.229.

Values taken from PubChem BioAssay.
